# RGS7-Gao – human RGS7-Galphao interaction regulation | P09471 | Multiplexed bead flow cytometry, RGS7-Galphao binding; actives lie on both sides | binding response (% of control), % at 10 µM | 0.35% of 220,000 active | AID 1439; in the data active = binding response below about 49% or above about 150%; inconclusive = no clear call, values can overlap the other calls; inactive = in between;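 note: fluorescent Galphao held in activated GDP-AlF4 state binding bead-coupled RGS7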
# Target sequence (P09471 whole entry, looked up): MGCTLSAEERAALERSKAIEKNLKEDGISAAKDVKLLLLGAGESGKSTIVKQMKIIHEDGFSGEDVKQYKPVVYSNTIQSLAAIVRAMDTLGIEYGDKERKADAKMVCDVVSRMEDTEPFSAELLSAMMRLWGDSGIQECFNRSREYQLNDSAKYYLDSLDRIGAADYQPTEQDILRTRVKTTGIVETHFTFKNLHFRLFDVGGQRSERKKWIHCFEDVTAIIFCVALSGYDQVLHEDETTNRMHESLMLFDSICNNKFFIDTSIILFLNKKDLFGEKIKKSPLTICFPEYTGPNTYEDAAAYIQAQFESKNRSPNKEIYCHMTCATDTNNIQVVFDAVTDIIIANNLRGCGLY
# RGS8-Gao – human RGS8-Galphao interaction regulation; multiplexed bead flow cytometry, RGS8-Galphao binding; actives lie on both sides; P09471; response (percent of control binding), % at 10 µM; 0.34% of 220,000 active; in the data active = response below about 60% or above about 140%; inactive = in between;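 note: Galphao activated as the GDP aluminium fluoride complex binding bead-coupled RGS8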
# RGS16-Gao HTS – RGS16-Galphao interaction regulator (human). O15492+P09471. 0.38% of 220,000 active. binding response (% of control), % at 10 µM. bead-based flow cytometry RGS16-Galphao binding, fluorescence; actives lie on both sides;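 note: Galphao activated by GDP with aluminum fluoride before binding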
# RGS4-Gao reg – human RGS4-Galphao interaction regulation; P09471; Multiplexed bead flow cytometry, RGS4-Galphao binding; actives lie on both sides; binding response (% of control), % at 10 µM; 0.33% of 220,000 active; in the data active = binding response below about 49% or above about 150%; inactive = in between;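 note: fluorescent Galphao activated with aluminum fluoride binding bead-coupled RGS4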
# Avidin bead fluor – avidin bead compound fluorescence profile | AID 1775 | 0.38% of 220,000 active | Avidin beads, compound fluorescence 488/530 nm, flow cytometry; active compounds read high | fluorescence (KMESF) at 10 µM; in the data active = fluorescence above about 47
# GSH bead fluor – GSH bead compound fluorescence profile | AID 1776 | 0.25% of 190,000 active | fluorescence (KMESF) at 10 µM | GSH beads flow cytometry, compound fluorescence 488/530 nm; active compounds read high; in the data active = fluorescence above about 89;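 note: glutathione beads carrying GST-tagged Bcl family fusion proteins plus one bare bead set; values are compound well signal with DMSO vehicle wells as background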
# RGS-Gao – modulates binding between human RGS4 and Galphao; shares compounds with RGS16-Gao HTS; multiplexed bead flow cytometry, RGS–Galpha-o binding; RGS4–Galpha-o binding response, % at 10 µM; 99% of 1,600 active; AID 1504;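 note: fluorescently labeled Galpha-o bound to GDP with aluminium fluoride binding biotinylated RGS beads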
# Biotin-avidin – biotin-avidin bead binding disruption counter-screen; inhibition, % at 10 µM; 1,700 tested, under 10 active; streptavidin beads, fluorescein-biotin binding, flow cytometry; shares compounds with RGS16-Gao HTS;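 active = inhibition above 50%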;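 note: median green fluorescence of gated singlet beads compared with DMSO control wells; 0% = DMSO wells and 100% = complete loss of bead fluorescence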
# RGS8-Gao single – confirmation of regulators of human RGS8-Galphao interaction; shares compounds with RGS16-Gao HTS; bead-based flow cytometry RGS8-Galphao binding, fluorescence; actives lie on both sides; binding response (% of control), % at 10 µM; 3% of 1,700 active; in the data active = binding response below about 72% or above about 130%; inactive = in between;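 note: Galphao activated as GDP AlF4 complex before binding bead RGS8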
# RGS7-Gao single – confirmation of regulators of human RGS7-Galphao interaction; shares compounds with RGS16-Gao HTS; bead-based flow cytometry RGS7-Galphao binding; actives lie on both sides; response (percent of control binding), % at 10 µM; 7.8% of 1,700 active; in the data active = response below about 75% or above about 130%; inactive = in between;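 note: fluorescent Galphao activated with GDP and aluminum fluoride binding bead-coupled RGS7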
# RGS16-Gao single – RGS16-Galphao interaction regulation, single point confirmation; shares compounds with RGS16-Gao HTS; bead-based flow cytometry, RGS16-Galphao binding; actives lie on both sides; response (% of control binding), % at 10 µM; 4% of 1,700 active; AID 1838; in the data active = response below about 74% or above about 130%; inactive = in between;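 note: Galphao activated as the GDP aluminium fluoride complex binding bead-coupled RGS16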
# RGS4-Gao confirm – RGS4-Galphao interaction regulation, single point confirmation. RGS4-Galphao binding, multiplexed bead flow cytometry; actives lie on both sides. shares compounds with RGS16-Gao HTS. 4% of 1,700 active. binding response (% of control), % at 10 µM; in the data active = binding response below about 74% or above about 130%; inactive = in between
# RGS19-Gao conf – RGS19-Galphao interaction regulation, single point confirmation; AID 1841; 5% of 1,700 active; bead-based flow cytometry RGS19-Galphao binding; actives lie on both sides; shares compounds with RGS16-Gao HTS; response (percent of control binding), % at 10 µM; in the data active = response below about 50% or above about 160%; inactive = in between;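 note: 100% = no compound control and 0% = blank background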
# Target sequence (P09471 whole entry, looked up): as above
# Target sequence (P49795 whole entry, looked up): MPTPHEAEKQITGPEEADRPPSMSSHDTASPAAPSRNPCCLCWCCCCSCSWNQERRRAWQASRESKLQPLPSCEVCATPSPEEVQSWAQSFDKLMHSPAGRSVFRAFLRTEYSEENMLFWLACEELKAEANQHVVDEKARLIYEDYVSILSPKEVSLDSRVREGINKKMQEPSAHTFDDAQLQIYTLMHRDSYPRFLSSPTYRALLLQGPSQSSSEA
# Starred values were filed as active, the others as inactive; ? = inconclusive; . = not tested or not shown; [ ] = another dose, or the depositor's remark. In the library only some 1.2% were active in any assay of this set; here they are far more common. Unless noted, the rule behind the calls is not given here.
SMILES,RGS7-Gao,RGS8-Gao,RGS16-Gao HTS,RGS4-Gao reg,Avidin bead fluor,GSH bead fluor,Biotin-avidin,RGS8-Gao single,RGS7-Gao single,RGS16-Gao single,RGS4-Gao confirm,RGS19-Gao conf,others
O=S(=O)(c1ccccc1)c1ncc(C(F)(F)F)cc1Cl,12*,14*,10*,15*,.,16,0,106,99,103,98,94,
COc1ccc(NC(=O)NCCc2ccc(Cl)cc2)cc1OC,-3.3*,12*,0.8*,7.0*,-1,16,1,106,104,106,103,103,
CCCOc1ccc(CCCN=C(N)N)cc1Cl,?,99,97,99,8,.,.,.,.,.,.,.,
NC(=O)COC(=O)c1cc(Cl)cc(Cl)c1N,92,100,97,98,9,10,.,.,.,.,.,.,
CC(C)CC(=O)NC1(C(F)(F)F)C(=O)N(CC(C)C)C2=C1C(=O)CC(C)(C)C2 (centres undefined),169*[activator],155*[activator],167,165*[activator],3,9,0,96,88,93,94,80,
Cc1nn(-c2ccc(F)cc2)c2sc(C(=O)OC3CCOC3=O)cc12 (centres undefined),.,.,.,.,.,48,0,100,97,99,99,100,
Cc1cc(C)c(S(=O)(=O)NCC(=O)NCc2ccccn2)c(C)c1,98,102,104,102,9,16,.,.,.,.,.,.,
O=C(NC1(C(F)(F)F)NC(=O)N(Cc2cccnc2)C1=O)c1ccccc1 (centres undefined),42*,52*,39,46*,2,28,0,99,104,103,102,97,
Cn1cnc(S(=O)(=O)Nc2ccc(OC(F)F)cc2)c1,?,100,98,99,9,.,.,.,.,.,.,.,
O=C(NCc1ccc2c(c1)OCO2)c1ccc(COc2cccc(Cl)c2)o1,101,101,102,100,11,46,.,.,.,.,.,.,
COc1ccc2c(c1)CCc1sc(NC(=O)c3ccco3)nc1-2,99,100,101,102,8,20,.,.,.,.,.,.,
O=C(O)[C@H](Cc1ccccc1)NC(=O)N1CCN(c2ccccc2)CC1,?,101,106,104,5,.,.,.,.,.,.,.,
O=C(COc1ccccc1)NC(=S)Nc1ccc(Br)cn1,?,104,103,100,6,.,.,.,.,.,.,.,
Cc1ccc(CSc2ncccc2C(=O)O)cc1,100,95,97,104,14,11,.,.,.,.,.,.,
CC1(C)Cc2ccccc2-c2nnc(-c3ccc4ccccc4n3)n21,85,74,19*,78,5,17,1,104,101,106,105,93,RGS-Gao=78*
CC1(C)N([O-])c2cc([N+](=O)[O-])ccc2[N+]1=O,?,29*,-9.3*,84,0,.,.,.,.,.,.,.,RGS-Gao=84*
COc1cccc(C2c3c(oc4cc(C)c(C)cc4c3=O)C(=O)N2CCCN(C)C)c1 (centres undefined),263*[activator],96,106,122,117*,12,.,.,.,.,.,.,RGS-Gao=122*
O=C1COc2ccc(C(=O)COC(=O)CNC(=O)C3CCCCC3)cc2N1,167*[activator],145*[activator],154,153*[activator],12,13,1,94,92,98,93,102,
CCCc1nnc(SCc2ccc(C(=O)OC)o2)n1N,101,107,113,105,28,9,.,.,.,.,.,.,
Cc1ccc2cc3cc(C(=O)N4CCN(Cc5ccccc5)CC4)sc3nc2c1,162*[activator],124,193*[activator],172*[activator],69*,231*,0,99,94,97,95,90,
COc1ccc(C(CC(=O)Nc2ccccc2OC)n2cccc2)cc1 (centres undefined),88,75,15*,93,8,4,-2,102,102,103,103,102,RGS-Gao=93*
COc1cccc(Cn2c(Oc3ccccc3)nc3c2c(=O)n(C)c(=O)n3C)c1,90,86,-247*,83,1,43,.,.,.,.,.,.,RGS-Gao=83*
CSCCC(C(=O)OC1CCOC1=O)N1C(=O)c2ccccc2C1=O (centres undefined),96,102,97,97,9,11,.,.,.,.,.,.,
Cn1c(SCC(N)=O)nnc1-c1ccccc1,106,105,115,107,14,49,.,.,.,.,.,.,
COc1cc2nc(CN(C)Cc3ccc(OC)c(OC)c3OC)[nH]c(=O)c2cc1OC,98,106,111,95,9,15,.,.,.,.,.,.,
SMILES,RGS7-Gao,RGS8-Gao,RGS16-Gao HTS,RGS4-Gao reg,Avidin bead fluor,GSH bead fluor,Biotin-avidin,RGS8-Gao single,RGS7-Gao single,RGS16-Gao single,RGS4-Gao confirm,RGS19-Gao conf,others
CC(C)c1onc(C(=O)NCCc2ccccc2)c1[N+](=O)[O-],94,100,98,102,10,11,.,.,.,.,.,.,
O=C(Cn1nnc(-c2cc(C(F)(F)F)cc(C(F)(F)F)c2)n1)NNC(=S)Nc1ccc(Cl)cc1,?,145*[activator],169,185*[activator],5,.,0,103,108,106,108,98,
COc1cc(-c2nc(C)c(C(C)=O)n2O)ccc1OCC(=O)Nc1ccc(F)cc1,98,99,98,104,10,18,.,.,.,.,.,.,
Cc1ccc(NC(=O)CSc2nnc(CN3CCOCC3)n2C)cc1C,95,102,101,93,6,21,.,.,.,.,.,.,
CC1(C(=O)O)CCC(C(=O)N2CCCCC2)C1(C)C (centres undefined),98,101,97,98,9,18,.,.,.,.,.,.,
Cc1ccc(OCc2nnc(SCCN3CCOCC3)n2C)cc1,87,79,44,90,8,30,.,.,.,.,.,.,

# Screens from PubChem.
